Test results as given in PubChem BioAssay AID1159580 (chemical genetic matrix, 2015).
The whole screen tested about 5,500 compounds, of which about 2,000 (36%) were called active. Inconclusive results (about 18%) are left out. Rule as the data show it: active = normalized growth mostly below about 0.91 (no sharp cut-off); inconclusive = no clear call, values can overlap the other calls; inactive = mostly above about 0.92. The list shows a part of the results.

Experiment: chemical genetic growth profiling, strain panel (AID 1159580);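 also: tested at 20 µM; growth read once vehicle control cultures reached saturation at 30 °C; 1 = growth at the plate median or of vehicle wells; lower values mean less growth of the strain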
Settings: growth OD

Measured: normalized growth

CC1=CC(=O)c2ccccc2C1=O
inactive: S. cerevisiae deletion strains, locus YKL068W, active compounds read low 1.01 | S. cerevisiae deletion strains, locus YKR026C, strain gcn3, active compounds read low 1.03 | S. cerevisiae deletion strains, locus YKR091W, strain srl3, active compounds read low 1.03 | S. cerevisiae deletion strains, locus YLL001W, strain dnm1, active compounds read low 0.93 | S. cerevisiae deletion strains, locus YLL026W, active compounds read low 0.997 | S. cerevisiae deletion strains, locus YLL041C, strain sdh2, active compounds read low 1.04 | S. cerevisiae deletion strains, locus YLR258W, strain gsy2, active compounds read low 0.933 | S. cerevisiae deletion strains, locus YLR262C, strain YPT6 (second series), active compounds read low 0.916 | S. cerevisiae deletion strains, locus YLR320W, strain mms22, active compounds read low 0.881 | S. cerevisiae deletion strains, locus YLR342W, strain FKS1, active compounds read low 1.01 | S. cerevisiae deletion strains, locus YLR357W, strain rsc2, active compounds read low 1.04 | S. cerevisiae deletion strains, locus YLR370C, strain arc18, active compounds read low 0.958 | S. cerevisiae deletion strains, locus YLR384C, strain iki3, active compounds read low 1.04 | S. cerevisiae deletion strains, locus YML120C, strain ndi1, active compounds read low 0.968 | S. cerevisiae deletion strains, locus YMR125W, strain sto1, active compounds read low 1.04 | S. cerevisiae deletion strains, locus YMR129W, active compounds read low 1.01 | S. cerevisiae deletion strains, locus YMR231W, strain pep5, active compounds read low 1.02 | S. cerevisiae deletion strains, locus YNL209W, strain ssb2, active compounds read low 0.983 | S. cerevisiae deletion strains, locus YNL322C, strain KRE1 (second series), active compounds read low 0.999 | S. cerevisiae deletion strains, locus YNR049C, strain mso1, active compounds read low 1.02 | S. cerevisiae deletion strains, locus YOR001W, strain rrp6, active compounds read low 0.923 | S. cerevisiae deletion strains, locus YOR070C, strain gyp1, active compounds read low 0.959 | S. cerevisiae deletion strains, locus YOR080W, strain dia2, active compounds read low 1.03 | S. cerevisiae deletion strains, locus YOR265W, strain rbl2, active compounds read low 0.983 | S. cerevisiae deletion strains, locus YOR290C, strain snf2, active compounds read low 1.02 | S. cerevisiae deletion strains, locus YPL078C, strain atp4, active compounds read low 0.941 | S. cerevisiae deletion strains, locus YPL106C, strain sse1, active compounds read low 0.904 | S. cerevisiae deletion strains, locus YPL240C, strain hsp82, active compounds read low 1
active: S. cerevisiae deletion strains, locus YJR075W, strain HOC1, active compounds read low 0.0628 | S. cerevisiae deletion strains, locus YKL009W, strain mrt4, active compounds read low 0.0847 | S. cerevisiae deletion strains, locus YKL085W, strain MDH1 (second series), active compounds read low 0.494 | S. cerevisiae deletion strains, locus YKL085W, strain MDH1, active compounds read low 0.494 | S. cerevisiae deletion strains, locus YKL160W, strain elf1, active compounds read low 0.822 | S. cerevisiae deletion strains, locus YKL190W, strain CNB1, active compounds read low 0.0475 | S. cerevisiae deletion strains, locus YKR001C, strain vps1, active compounds read low 0.0601 | S. cerevisiae deletion strains, locus YLR027C, strain aat2, active compounds read low 0.862 | S. cerevisiae deletion strains, locus YLR039C, strain RIC1, active compounds read low 0.0839 | S. cerevisiae deletion strains, locus YLR058C, strain SHM2, active compounds read low 0.0596 | S. cerevisiae deletion strains, locus YLR102C, strain apc9, active compounds read low 0.0585 | S. cerevisiae deletion strains, locus YLR113W, strain HOG1, active compounds read low 0.294 | S. cerevisiae deletion strains, locus YLR221C, strain rsa3, active compounds read low 0.819 | S. cerevisiae deletion strains, locus YLR262C, strain YPT6, active compounds read low 0.155 | S. cerevisiae deletion strains, locus YLR268W, strain sec22, active compounds read low 0.0659 | S. cerevisiae deletion strains, locus YLR330W, strain CHS5, active compounds read low 0.0494 | S. cerevisiae deletion strains, locus YLR342W, strain FKS1 (second series), active compounds read low 0.0779 | S. cerevisiae deletion strains, locus YLR371W, strain rom2, active compounds read low 0.0598 | S. cerevisiae deletion strains, locus YLR418C, strain cdc73, active compounds read low 0.0923 | S. cerevisiae deletion strains, locus YML016C, strain PPZ1, active compounds read low 0.0501 | S. cerevisiae deletion strains, locus YML032C, strain rad52, active compounds read low 0.112 | S. cerevisiae deletion strains, locus YML124C, strain tub3, active compounds read low 0.0587 | S. cerevisiae deletion strains, locus YMR058W, strain fet3, active compounds read low 0.832 | S. cerevisiae deletion strains, locus YMR078C, strain ctf18, active compounds read low 0.0795 | S. cerevisiae deletion strains, locus YMR205C, strain PFK2, active compounds read low 0.799 | S. cerevisiae deletion strains, locus YMR223W, strain ubp8, active compounds read low 0.0622 | S. cerevisiae deletion strains, locus YMR263W, strain SAP30, active compounds read low 0.0592 | S. cerevisiae deletion strains, locus YMR307W, strain GAS1, active compounds read low 0.118 | S. cerevisiae deletion strains, locus YNL067W, strain RPL9B, active compounds read low 0.0512 | S. cerevisiae deletion strains, locus YNL071W, strain lat1, active compounds read low 0.543 | S. cerevisiae deletion strains, locus YNL128W, strain TEP1, active compounds read low 0.0609 | S. cerevisiae deletion strains, locus YNL153C, strain GIM3, active compounds read low 0.0481 | S. cerevisiae deletion strains, locus YNL183C, strain NPR1, active compounds read low 0.393 | S. cerevisiae deletion strains, locus YNL233W, strain BNI4, active compounds read low 0.0537 | S. cerevisiae deletion strains, locus YNL248C, strain rpa49, active compounds read low 0.883 | S. cerevisiae deletion strains, locus YNL250W, strain rad50, active compounds read low 0.513 | S. cerevisiae deletion strains, locus YNL271C, strain bni1, active compounds read low 0.705 | S. cerevisiae deletion strains, locus YNL298W, strain CLA4, active compounds read low 0.363 | S. cerevisiae deletion strains, locus YNL307C, strain MCK1, active compounds read low 0.0683 | S. cerevisiae deletion strains, locus YNL322C, strain KRE1, active compounds read low 0.047 | S. cerevisiae deletion strains, locus YNR052C, strain pop2, active compounds read low 0.12 | S. cerevisiae deletion strains, locus YOL006C, strain TOP1, active compounds read low 0.0979 | S. cerevisiae deletion strains, locus YOL147C, strain pex11, active compounds read low 0.0692 | S. cerevisiae deletion strains, locus YOR061W, strain CKA2, active compounds read low 0.05 | S. cerevisiae deletion strains, locus YOR069W, strain VPS5, active compounds read low 0.0532 | S. cerevisiae deletion strains, locus YOR083W, strain WHI5, active compounds read low 0.882 | S. cerevisiae deletion strains, locus YOR106W, strain vam3, active compounds read low 0.818 | S. cerevisiae deletion strains, locus YOR136W, strain idh2, active compounds read low 0.0688 | S. cerevisiae deletion strains, locus YOR144C, strain elg1, active compounds read low 0.063 | S. cerevisiae deletion strains, locus YOR184W, strain ser1, active compounds read low 0.0695 | S. cerevisiae deletion strains, locus YOR231W, strain MKK1, active compounds read low 0.277 | S. cerevisiae deletion strains, locus YOR270C, strain vph1, active compounds read low 0.776 | S. cerevisiae deletion strains, locus YOR316C, strain cot1, active compounds read low 0.0564 | S. cerevisiae deletion strains, locus YPL051W, strain arl3, active compounds read low 0.892 | S. cerevisiae deletion strains, locus YPL055C, strain LGE1, active compounds read low 0.0708 | S. cerevisiae deletion strains, locus YPL241C, strain CIN2, active compounds read low 0.0549 | S. cerevisiae deletion strains, locus YPL256C, strain CLN2, active compounds read low 0.356 | S. cerevisiae deletion strains, locus YPR119W, strain clb2, active compounds read low 0.063 | S. cerevisiae deletion strains, locus YPR141C, strain kar3, active compounds read low 0.859 | S. cerevisiae deletion strains, locus YPR163C, strain tif3, active compounds read low 0.0724 | S. cerevisiae deletion strains, locus YPR167C, strain met16, active compounds read low 0.0586 | S. cerevisiae deletion strains, strain wtn01, active compounds read low 0.0598 | S. cerevisiae strains, strain wild type, active compounds read low 0.0461
